Screening results from PubChem BioAssay.
The list is not random: actives were taken first. Their share in the collection is about 1.1%.
MOR-DOR inv ag-1 – inverse agonist of human OPRM1-OPRD1 heterodimerization; 340,000 compounds, 0.21% hits; cell-based MOR-DOR heterodimer luminescence, inverse agonism; inhibition, % at 9.3 µM; P35372+P41143; in the data active = inhibition above about 22%, passing the limit was not always enough;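 also: 0% = cells with DMSO and 100% = wells without cells with DMSO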
Target sequence (P35372 whole entry, looked up): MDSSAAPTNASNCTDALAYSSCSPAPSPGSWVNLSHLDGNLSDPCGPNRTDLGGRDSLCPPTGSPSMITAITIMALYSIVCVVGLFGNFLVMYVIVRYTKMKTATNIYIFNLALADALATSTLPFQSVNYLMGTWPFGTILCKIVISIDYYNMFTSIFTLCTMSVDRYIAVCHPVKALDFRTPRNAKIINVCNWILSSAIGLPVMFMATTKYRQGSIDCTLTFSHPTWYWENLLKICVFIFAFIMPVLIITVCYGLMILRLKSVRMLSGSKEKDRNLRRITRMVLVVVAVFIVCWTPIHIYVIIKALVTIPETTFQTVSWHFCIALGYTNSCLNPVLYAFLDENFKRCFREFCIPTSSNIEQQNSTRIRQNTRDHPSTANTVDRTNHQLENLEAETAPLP
Target sequence (P41143 whole entry, looked up): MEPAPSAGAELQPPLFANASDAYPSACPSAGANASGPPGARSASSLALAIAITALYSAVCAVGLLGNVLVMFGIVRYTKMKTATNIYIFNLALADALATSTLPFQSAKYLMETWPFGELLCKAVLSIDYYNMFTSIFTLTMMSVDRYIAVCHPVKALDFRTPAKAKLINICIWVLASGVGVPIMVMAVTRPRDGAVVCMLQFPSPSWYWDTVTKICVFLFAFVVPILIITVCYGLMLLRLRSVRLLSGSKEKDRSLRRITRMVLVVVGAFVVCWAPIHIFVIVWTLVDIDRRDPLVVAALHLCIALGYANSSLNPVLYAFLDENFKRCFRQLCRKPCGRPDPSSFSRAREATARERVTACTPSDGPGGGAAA
MOR-DOR ag-1 – OPRM1-OPRD1 heterodimerization agonism; P35372+P41143; cells, luminescence; activation, % at 9.3 µM; 340,000 compounds, 0.3% hits; AID 504326;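 also: 0% = vehicle-treated cells and 100% = reference agonist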
HTR5A ag ctr – activates human HTR5A in OPRM1-OPRD1 agonist counter-screen | P47898 | HTR5A agonist assay, luminescence, cell-based | activation, % at 9.3 µM | 340,000 compounds, 0.61% hits | AID 504692; in the data active = activation mostly above about 9.5%, no sharp cut-off; inactive = mostly below about 7.6%;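 also: 0% = cells with vehicle only and 100% = reference agonist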
HTR5A inv ag – counter-screen for OPRM1-OPRD1 inverse agonists: human HTR5A inverse agonism; 340,000 compounds, 0.083% hits; HTR5A cell line, luminescence; P47898; AID 504634; inhibition, % at 9.3 µM; in the data active = inhibition mostly above about 23%, no sharp cut-off; inactive = mostly below about 18%;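 also: 0% = cells with DMSO and 100% = no-cell wells with DMSO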
MOR-DOR ag conf – confirmation of human OPRM1-OPRD1 heterodimerization agonists; shares compounds with MOR-DOR ag-1; cells, MOR-DOR heterodimerization, luminescence complementation; activation, % at 9.3 µM; 830 compounds, 45% hits;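 also: 0% = vehicle-treated cells and 100% = reference agonist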
HTR5A ag ctr2 – counter-screen for OPRM1-OPRD1 agonists: human HTR5A agonism. activation, % at 9.3 µM. 830 compounds, 8% hits. HTR5A agonist counterscreen, cell luminescence. shares compounds with MOR-DOR ag-1; in the data active = activation above about 17%;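 also: 0% = vehicle-treated cells and 100% = reference agonist response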
OPRM1-D1 inv cf – OPRM1-OPRD1 heterodimer inverse agonism, confirmation; cells expressing OPRM1/OPRD1 heterodimer, luminescence; 580 compounds, 20% hits; inhibition, % at 9.3 µM; shares compounds with MOR-DOR inv ag-1; in the data active = inhibition above about 32%;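 also: 0% = cells with DMSO and 100% = wells lacking cells with DMSO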
HTR5A inv count – counter-screen for OPRM1-OPRD1 inverse agonists: human HTR5A inverse agonism | inhibition, % at 9.3 µM | AID 504914 | shares compounds with MOR-DOR inv ag-1 | HTR5A-expressing cells, luminescence | 580 tested, under 10 active; call rule not given here;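 also: 0% = cells with DMSO and 100% = no-cell wells with DMSO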
MOR-DOR inv ag-2 – inverse agonist of OPRM1-OPRD1 heterodimerization in HTR5A counter-screen; shares compounds with HTR5A inv ag; U2OS counter-screen cells, complementation luminescence; inhibition, % at 9.3 µM; 190 tested, under 10 active; call rule not given here;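 also: 0% = cells with DMSO and 100% = wells without cells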
HTR5A inv conf – confirmation of human HTR5A inverse agonists. shares compounds with HTR5A inv ag. HTR5A-expressing cells, inverse agonism, luminescence. inhibition, % at 9.3 µM. 190 tested, under 10 active; call rule not given here;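 also: 0% = cells with DMSO and 100% = no cells with DMSO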
MOR-DOR ag-2 – promotes OPRM1-OPRD1 heterodimerization in HTR5A counter-screen | shares compounds with HTR5A ag ctr | U2OS counter-screen cells, complementation luminescence, 3 h | activation, % at 9.3 µM | 800 compounds, 13% hits
HTR5A ag conf – confirmation of human HTR5A agonists; shares compounds with HTR5A ag ctr; HTR5A agonist cell assay, luminescence; activation, % at 9.3 µM; 800 compounds, 17% hits; AID 504915; in the data active = activation above about 17%;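 also: 0% = cells with vehicle only and 100% = full reference agonist response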
* marks the source's active call; other numbers are inactive results; nt = no result given. Rule as the data show it, unless noted: active = activation above about 18%; inactive = the rest.

SMILES	MOR-DOR inv ag-1	MOR-DOR ag-1	HTR5A ag ctr	HTR5A inv ag	OPRM1-D1 inv cf	HTR5A inv count	others
Oc1cc(Cl)c(Cl)c(Cl)c1	-23.1	4.3	4.4	-18.4	nt	nt
Fc1ccccc1CNCCc1c[nH]c2ccccc12	9.5	-2.1	25.1*	-88.5	nt	nt	MOR-DOR ag-2=2.4;HTR5A ag conf=39.2*
C[C@H]1CCC/C=C/[C@@H]2C[C@H](O)C[C@H]2[C@H](O)/C=C/C(=O)O1	32.9*	-6.0	-2.1	0.2	-11.1	-3.8
CC1CCN(CC(=O)c2ccccc2Cl)CC1	39.8*	-7.5	2.1	-5.3	24.8	1.3
Clc1cccc(CNCCc2ccc3c(c2)OCO3)c1	-11.0	2.4	-5.4	19.1	nt	nt
CCC(=O)OC1(c2ccccc2)C(C)CN(C)CC1C (stereo not drawn)	-9.2	1.9	-3.3	-3.0	nt	nt
CC(=NCCc1c[nH]c2ccccc12)c1c(O)n(Cc2ccccc2)c(=O)[nH]c1=O	3.6	-0.7	8.4	-82.1	nt	nt
O=C1NC(=O)C(CCc2ccncc2)(CCc2ccccn2)C(=O)N1c1ccc(Br)cc1 (stereo not drawn)	9.5	-1.9	-1.4	3.8	nt	nt
COC12CCC3(CC1C(C)(O)C(C)(C)C)[C@H]1Cc4ccc(OC5OC(C(=O)O)[C@@H](O)C(O)[C@H]5O)c5c4[C@@]3(CCN1CC1CC1)C2O5 (stereo partly drawn)	-73.1	18.2*	5.9	-13.7	nt	nt	MOR-DOR ag conf=84.3*;HTR5A ag ctr2=2.5
CN(C)c1ccc(/C=C/c2cc[n+](C)c3ccccc23)cc1	27.9	-5.4	-9.8	38.2*	nt	nt	MOR-DOR inv ag-2=-485.1;HTR5A inv conf=-16.1
CCCCc1ccc2[nH]cc(CCN)c2c1	-30.6	5.2	97.1*	-231.0	nt	nt	MOR-DOR ag-2=-2.5;HTR5A ag conf=-7.0
CC1CCCN(CC(=O)c2ccc(Cl)c(Cl)c2)C1 (stereo not drawn)	71.0*	-13.8	-6.4	24.7	66.0*	5.0
ON1C2CCCCC2N(O)C1c1ccccc1 (stereo not drawn)	44.7*	-7.8	3.1	15.3	-37.4	-20.9
CCCCn1c(NC(=O)c2ccco2)c(C(=O)OCC)c2nc3ccccc3nc21	44.8*	-7.9	-1.3	2.3	-13.5	-11.7
NCCc1c[nH]c2ccc(OCc3ccccc3)cc12	-0.4	0.1	33.1*	-85.8	nt	nt	MOR-DOR ag-2=-0.3;HTR5A ag conf=1.3
CN1CCC23c4c5ccc(O)c4O[C@@H]2[C@H](O)C=CC3C1C5 (stereo partly drawn)	nt	nt	-2.0	4.7	nt	nt
CCCCOCCCn1c(N)c(C(=O)OCCOC)c2nc3ccccc3nc21	33.0*	-7.2	1.1	-1.8	-8.5	-5.0
CC1=CC(=O)C2=C(C)CC(O)C3C(C)C(=O)OC3C12 (stereo not drawn)	7.5	-1.4	1.2	-4.2	nt	nt
COC1=CC2[C@@H]3Cc4ccc(OC)c(O)c4[C@]2(CCN3C)CC1=O (stereo partly drawn)	8.6	-1.8	2.7	-9.9	nt	nt
CC1CN(O)C2CCc3nonc3C12O (stereo not drawn)	42.6*	-8.7	-9.2	22.3	-23.5	-5.7
COC(COC(N)=O)C1=C(N2CC2)C(=O)C(C)=C(N2CC2)C1=O (stereo not drawn)	-12.7	2.9	0.8	-3.2	nt	nt
CC(N)Cc1c[nH]c2ccc(Cl)cc12 (stereo not drawn)	11.6	-2.2	2.5	-41.7	nt	nt
CCC(=NCCc1c[nH]c2ccccc12)c1c(O)n(C)c(=O)n(C)c1=O	-7.4	1.4	40.5*	-124.1	nt	nt	MOR-DOR ag-2=1.4;HTR5A ag conf=1.2
N[C@@H]1CC[C@@]2(O)[C@H]3Cc4ccc(O)c5c4[C@@]2(CCN3CC2CC2)C1O5 (stereo partly drawn)	-9.9	2.5	-5.6	13.0	nt	nt
CCC(=NCCc1c[nH]c2ccccc12)c1c(O)n(-c2ccc(C)cc2)c(=O)[nH]c1=O	1.9	-0.4	18.6*	-113.3	nt	nt	MOR-DOR ag-2=-0.2;HTR5A ag conf=-8.1
SMILES	MOR-DOR inv ag-1	MOR-DOR ag-1	HTR5A ag ctr	HTR5A inv ag	OPRM1-D1 inv cf	HTR5A inv count	others
COc1ccc(C2C(C(=O)N3CCC4(CC3)OCCO4)CC(=O)N2c2ccc(OC)cc2)cc1 (stereo not drawn)	8.2	-1.3	1.4	-3.6	nt	nt
CC1=C[C@@H]2c3cccc4[nH]cc(c34)C[C@H]2N(C)C1	-22.6	4.8	26.2*	-93.3	nt	nt	MOR-DOR ag-2=1.4;HTR5A ag conf=33.9*
CC1CC(OC(=O)c2ccccc2)(c2ccccc2)C(C)CN1C (stereo not drawn)	24.9	-5.0	-2.2	5.2	nt	nt
CC1=C(N2CC2)C(=O)C(CO)=C(N2CC2)C1=O	42.5*	-9.7	-7.9	30.3	-4.4	-0.1
Brc1ccc(C2N3CCCN23)cc1 (stereo not drawn)	10.5	-1.7	0.4	-1.0	nt	nt
Cc1ccc(N/N=C/c2c(O)n(-c3ccccc3)c(=O)[nH]c2=O)cc1	31.9*	-6.8	0.0	0.1	-10.0	-0.7
CCN(CC)c1ccc(N=Cc2c(O)n(-c3ccccc3C)c(=O)[nH]c2=O)cc1	-18.3	3.3	17.8*	-25.9	nt	nt	MOR-DOR ag-2=12.9;HTR5A ag conf=4.8
Fc1ccc(CNCCc2c[nH]c3ccccc23)cc1	14.5	-2.8	4.6	-12.8	nt	nt
CN1C[C@H](CO)C=C2c3cccc4[nH]cc(c34)C[C@H]21	-21.8	4.3	59.7*	13.1	nt	nt	MOR-DOR ag-2=10.9;HTR5A ag conf=1.6
CCOc1ccc2nc(N=Nc3c(O)[nH]c(=S)[nH]c3=O)sc2c1	32.2*	-6.6	-0.8	37.6	7.1	4.8
CC1CN(CC(=O)c2ccccc2Cl)CC(C)O1 (stereo not drawn)	4.6	-1.0	-1.8	6.5	nt	nt
CN1CC=C(c2c[nH]c3ccccc23)CC1	6.2	-1.1	23.1*	-70.4	nt	nt	MOR-DOR ag-2=-1.6;HTR5A ag conf=-0.6
Clc1cc(I)cc(Cl)c1NC1=NCCN1	5.8	-1.1	43.0*	-153.7	nt	nt	MOR-DOR ag-2=1.3;HTR5A ag conf=-0.8
Nc1cc(Cl)c2nonc2c1[N+](=O)[O-]	40.2*	-7.8	-8.5	-0.2	11.2	10.6
CC(CN1CCOCC1)OC(=O)Cc1ccccc1 (stereo not drawn)	7.7	-1.6	0.3	5.3	nt	nt
COC(=O)C1=C(c2ccc(-c3ccccc3)c(F)c2)C[C@@H]2CC[C@H]1N2C(=O)NC1CCCCC1	-13.8	2.4	-3.8	-6.3	nt	nt
O=C(NCc1ccccn1)c1ccccc1Cl	7.8	-1.5	-1.6	15.6	nt	nt
COc1ccc(C(CN(C)C)C2(O)CCCCC2)cc1 (stereo not drawn)	12.2	-2.2	-3.4	-18.4	nt	nt
COc1ccc2[nH]cc(CCN=C(N)N)c2c1	0.3	-0.1	5.8	-15.0	nt	nt
